Of roughly 7,900 targets only a part is listed; those with a hit were picked by preference. About 0.6% of all pairs of compound and target were hits. Values without a mark were called inactive.
Compound: c1cn2cc(-c3ccc4cn[nH]c4c3)nc(Nc3ccc(N4CCOCC4)cc3)c2n1 [entospletinib]
Experiment: log2 fold change, soluble protein after heating vs DMSO (PISA); higher = thermal stabilisation; K562 cells, 10 uM, 30 min; active = over 0.2 and 3.5 SD of the protein, either way, in both replicates (recomputed)
In short: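 Soluble protein was defined as the supernatant after 21,000xg for 90 min. It came from K562 cells at 2×10^6 cells/mL given 10 μM compound for 30 min, heated in aliquots for 3 min across 48°C-58°C, pooled, and extracted in PBS with 0.5% NP-40 at 4°C, and was quantified by TMTpro 16plex LC-MS/MS with equalised channel sums. Thermal stability against control samples, from duplicates, is reported as log2 fold change.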

Chain of UniProt Q8IWE5 (Q8IWE5 whole entry, looked up): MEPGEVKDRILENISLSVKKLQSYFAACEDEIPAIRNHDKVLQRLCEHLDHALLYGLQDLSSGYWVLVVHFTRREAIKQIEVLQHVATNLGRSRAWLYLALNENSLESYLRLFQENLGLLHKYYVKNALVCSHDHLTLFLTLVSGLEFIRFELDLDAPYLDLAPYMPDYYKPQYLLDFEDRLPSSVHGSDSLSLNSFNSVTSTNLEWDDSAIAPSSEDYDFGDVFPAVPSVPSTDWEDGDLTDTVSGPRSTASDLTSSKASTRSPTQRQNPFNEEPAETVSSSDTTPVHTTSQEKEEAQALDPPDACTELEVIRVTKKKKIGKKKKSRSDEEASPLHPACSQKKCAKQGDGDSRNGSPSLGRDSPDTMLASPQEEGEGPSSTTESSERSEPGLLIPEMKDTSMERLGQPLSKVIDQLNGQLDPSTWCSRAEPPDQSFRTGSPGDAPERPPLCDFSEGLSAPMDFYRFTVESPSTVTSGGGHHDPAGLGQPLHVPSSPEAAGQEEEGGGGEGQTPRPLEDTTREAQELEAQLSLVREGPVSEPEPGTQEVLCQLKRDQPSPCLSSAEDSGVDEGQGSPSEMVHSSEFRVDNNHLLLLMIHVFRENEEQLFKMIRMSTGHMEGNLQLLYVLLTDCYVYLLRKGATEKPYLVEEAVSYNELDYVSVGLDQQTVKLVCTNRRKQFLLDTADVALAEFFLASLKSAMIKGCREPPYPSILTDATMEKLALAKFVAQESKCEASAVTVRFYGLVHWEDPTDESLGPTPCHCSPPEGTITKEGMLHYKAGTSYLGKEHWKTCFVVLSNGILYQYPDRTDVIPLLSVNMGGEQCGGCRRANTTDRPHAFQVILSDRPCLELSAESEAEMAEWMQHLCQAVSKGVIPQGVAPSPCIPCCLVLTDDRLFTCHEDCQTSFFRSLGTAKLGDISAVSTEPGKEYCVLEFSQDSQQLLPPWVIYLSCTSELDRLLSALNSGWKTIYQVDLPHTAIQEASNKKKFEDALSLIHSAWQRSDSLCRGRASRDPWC
Chain of UniProt P13861 (P13861 whole entry, looked up): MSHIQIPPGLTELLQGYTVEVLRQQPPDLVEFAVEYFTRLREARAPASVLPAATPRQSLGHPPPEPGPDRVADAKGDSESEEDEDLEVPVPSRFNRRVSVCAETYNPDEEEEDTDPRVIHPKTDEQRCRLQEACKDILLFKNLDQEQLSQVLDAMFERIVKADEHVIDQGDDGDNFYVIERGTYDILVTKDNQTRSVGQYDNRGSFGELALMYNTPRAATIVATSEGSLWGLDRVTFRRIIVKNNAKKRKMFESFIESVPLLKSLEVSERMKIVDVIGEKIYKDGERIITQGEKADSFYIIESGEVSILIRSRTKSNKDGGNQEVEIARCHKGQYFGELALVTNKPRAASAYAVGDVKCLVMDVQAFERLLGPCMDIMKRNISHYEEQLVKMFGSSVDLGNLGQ
Chain of UniProt P27986 (P27986 whole entry, looked up): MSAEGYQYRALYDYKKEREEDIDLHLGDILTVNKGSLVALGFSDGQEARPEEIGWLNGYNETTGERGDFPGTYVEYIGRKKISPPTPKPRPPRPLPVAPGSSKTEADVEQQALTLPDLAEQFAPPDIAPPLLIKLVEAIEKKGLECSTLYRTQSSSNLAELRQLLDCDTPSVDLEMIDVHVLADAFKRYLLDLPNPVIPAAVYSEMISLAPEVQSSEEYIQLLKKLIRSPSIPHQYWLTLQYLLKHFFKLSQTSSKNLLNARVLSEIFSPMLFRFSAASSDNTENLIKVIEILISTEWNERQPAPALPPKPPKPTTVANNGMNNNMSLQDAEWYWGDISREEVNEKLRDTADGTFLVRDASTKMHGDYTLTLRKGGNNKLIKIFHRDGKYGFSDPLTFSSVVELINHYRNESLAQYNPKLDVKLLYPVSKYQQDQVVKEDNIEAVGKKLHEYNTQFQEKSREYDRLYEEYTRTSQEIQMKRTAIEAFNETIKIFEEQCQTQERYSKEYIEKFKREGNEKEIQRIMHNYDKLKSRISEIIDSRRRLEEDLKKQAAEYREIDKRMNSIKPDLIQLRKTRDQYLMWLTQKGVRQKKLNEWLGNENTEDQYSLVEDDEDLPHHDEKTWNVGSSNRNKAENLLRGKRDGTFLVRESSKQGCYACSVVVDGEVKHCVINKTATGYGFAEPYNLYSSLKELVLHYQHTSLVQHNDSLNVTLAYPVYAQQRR
Chain of UniProt Q9NVM4 (Q9NVM4 whole entry, looked up): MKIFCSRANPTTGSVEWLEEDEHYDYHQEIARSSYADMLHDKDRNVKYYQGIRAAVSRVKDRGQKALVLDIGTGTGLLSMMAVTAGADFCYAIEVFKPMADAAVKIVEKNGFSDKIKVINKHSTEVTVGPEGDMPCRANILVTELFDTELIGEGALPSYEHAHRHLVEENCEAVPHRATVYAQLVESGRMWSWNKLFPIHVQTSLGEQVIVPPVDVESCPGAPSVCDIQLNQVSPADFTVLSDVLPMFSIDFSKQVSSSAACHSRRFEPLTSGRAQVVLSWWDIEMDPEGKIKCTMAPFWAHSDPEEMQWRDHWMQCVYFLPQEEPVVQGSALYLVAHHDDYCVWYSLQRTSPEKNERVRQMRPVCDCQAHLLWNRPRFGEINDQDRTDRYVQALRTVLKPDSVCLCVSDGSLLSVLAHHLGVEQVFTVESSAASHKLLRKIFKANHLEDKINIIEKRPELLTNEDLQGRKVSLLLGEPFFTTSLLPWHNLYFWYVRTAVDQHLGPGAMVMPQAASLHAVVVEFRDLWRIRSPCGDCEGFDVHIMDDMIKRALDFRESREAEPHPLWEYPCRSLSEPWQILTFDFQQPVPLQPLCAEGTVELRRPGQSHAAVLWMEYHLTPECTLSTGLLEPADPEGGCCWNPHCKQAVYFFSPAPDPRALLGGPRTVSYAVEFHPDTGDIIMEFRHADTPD
Chain of UniProt P62136 (P62136 whole entry, looked up): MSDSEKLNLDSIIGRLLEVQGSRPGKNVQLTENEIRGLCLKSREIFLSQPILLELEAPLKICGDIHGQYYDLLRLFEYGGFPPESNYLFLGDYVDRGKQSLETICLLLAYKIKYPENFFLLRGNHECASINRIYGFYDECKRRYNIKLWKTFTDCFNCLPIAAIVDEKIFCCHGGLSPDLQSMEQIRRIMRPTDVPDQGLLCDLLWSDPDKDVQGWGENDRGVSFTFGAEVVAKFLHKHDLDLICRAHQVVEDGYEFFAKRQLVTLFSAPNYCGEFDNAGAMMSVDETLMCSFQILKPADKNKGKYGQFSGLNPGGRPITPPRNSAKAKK
Chain of UniProt Q29RF7 (Q29RF7 whole entry, looked up): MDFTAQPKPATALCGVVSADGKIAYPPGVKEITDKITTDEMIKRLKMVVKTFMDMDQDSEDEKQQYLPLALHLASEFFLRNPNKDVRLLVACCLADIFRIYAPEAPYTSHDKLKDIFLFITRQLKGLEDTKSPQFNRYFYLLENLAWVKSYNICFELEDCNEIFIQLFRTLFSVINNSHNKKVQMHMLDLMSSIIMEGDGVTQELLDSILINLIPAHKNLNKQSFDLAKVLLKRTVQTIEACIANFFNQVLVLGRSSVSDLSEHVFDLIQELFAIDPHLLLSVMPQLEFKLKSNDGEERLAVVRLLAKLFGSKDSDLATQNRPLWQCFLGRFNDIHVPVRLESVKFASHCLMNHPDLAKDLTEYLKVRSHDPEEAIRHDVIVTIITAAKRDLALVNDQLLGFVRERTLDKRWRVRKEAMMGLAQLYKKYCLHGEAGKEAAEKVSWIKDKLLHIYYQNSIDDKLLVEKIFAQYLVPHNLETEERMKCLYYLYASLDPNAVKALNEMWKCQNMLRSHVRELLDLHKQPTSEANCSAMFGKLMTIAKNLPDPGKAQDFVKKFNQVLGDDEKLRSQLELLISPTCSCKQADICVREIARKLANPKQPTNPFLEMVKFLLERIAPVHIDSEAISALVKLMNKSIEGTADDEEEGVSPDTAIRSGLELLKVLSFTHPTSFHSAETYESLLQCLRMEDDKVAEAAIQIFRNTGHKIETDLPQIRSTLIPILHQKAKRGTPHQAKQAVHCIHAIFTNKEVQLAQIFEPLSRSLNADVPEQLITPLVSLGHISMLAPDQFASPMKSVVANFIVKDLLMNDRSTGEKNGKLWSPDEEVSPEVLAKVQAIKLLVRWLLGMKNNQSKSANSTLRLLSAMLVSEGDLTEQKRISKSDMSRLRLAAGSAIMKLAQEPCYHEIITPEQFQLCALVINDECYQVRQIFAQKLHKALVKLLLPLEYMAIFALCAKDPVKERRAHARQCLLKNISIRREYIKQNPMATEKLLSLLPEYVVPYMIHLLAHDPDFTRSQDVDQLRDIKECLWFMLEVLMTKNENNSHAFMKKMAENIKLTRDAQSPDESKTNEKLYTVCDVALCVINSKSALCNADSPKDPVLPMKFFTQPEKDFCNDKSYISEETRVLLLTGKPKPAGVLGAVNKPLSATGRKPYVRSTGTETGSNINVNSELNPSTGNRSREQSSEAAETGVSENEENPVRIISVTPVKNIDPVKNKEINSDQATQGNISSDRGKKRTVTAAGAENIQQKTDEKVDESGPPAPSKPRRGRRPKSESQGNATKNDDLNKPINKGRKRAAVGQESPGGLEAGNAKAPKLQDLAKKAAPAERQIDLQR
Chain of UniProt Q8TBX8 (Q8TBX8 whole entry, looked up): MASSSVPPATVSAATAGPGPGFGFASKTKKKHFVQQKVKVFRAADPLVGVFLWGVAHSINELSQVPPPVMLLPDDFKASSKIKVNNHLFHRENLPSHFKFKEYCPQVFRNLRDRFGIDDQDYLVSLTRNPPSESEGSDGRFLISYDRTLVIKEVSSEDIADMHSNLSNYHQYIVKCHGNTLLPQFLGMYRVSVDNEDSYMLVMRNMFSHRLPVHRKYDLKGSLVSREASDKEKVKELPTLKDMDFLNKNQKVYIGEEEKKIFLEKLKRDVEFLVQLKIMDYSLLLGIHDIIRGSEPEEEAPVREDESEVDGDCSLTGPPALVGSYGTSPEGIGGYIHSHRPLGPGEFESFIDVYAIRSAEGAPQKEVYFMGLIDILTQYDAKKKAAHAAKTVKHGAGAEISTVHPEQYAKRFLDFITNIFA

| Target | log2 fold change |
| --- | --- |
| PRKACB isoform 2 (UniProt P22694) | -0.019 |
| POLD3 (UniProt Q15054) | -0.054 |
| PI4K2B (UniProt Q8TCG2) | -0.005 |
| PRKAR2A (UniProt P13861) | 0.088 |
| PIP4K2C (UniProt Q8TBX8) | -0.031 |
| PDS5A (UniProt Q29RF7) | 0.039 |
| PTPA (UniProt A6PVN8) | -0.004 |
| PSMC3 (UniProt P17980) | 0 |
| PPP1CA (UniProt P62136) | 0.037 |
| PGGHG (UniProt Q32M88) | 0.023 |
| PLEKHM2 (UniProt Q8IWE5) | -0.051 |
| PRG4 (UniProt Q92954) | -0.006 |
| PSMD7 (UniProt P51665) | 0.064 |
| PCNT (UniProt O95613) | 0.14 |
| PNPLA4 (UniProt P41247) | 0.003 |
| PEX13 (UniProt Q92968) | 0.012 |
| PIK3R1 (UniProt P27986) | -0.045 |
| PRMT7 (UniProt Q9NVM4) | 0.055 |
| PAN2 (UniProt Q504Q3) | -0.151 |
| PDPK1 (UniProt O15530) | -0.037 |
| PIP4P2 (UniProt Q8N4L2) | 0.115 |
| PNPLA2 (UniProt Q96AD5) | -0.056 |
| PYGB (UniProt P11216) | -0.156 |
| PRKACA (UniProt P17612) | 0.007 |

From the supplement of paper PMC10849652
